Assay outcomes deposited in PubChem BioAssay by National Center for Advancing Translational Sciences (NCATS).
FUS suppressor = suppressors of FUS proteinopathy in yeast | S. cerevisiae FUS-expressing, growth rescue, OD600, 24 h | actives 0.24% (n = 390,000) | Potency, µM (doses to about 76.6 µM), most hits filed as activators;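 note: plate controls were DMSO vehicle for no effect and reference control for full effect; nearly all actives have a fitted effect of over 55% in size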
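Toxicity suppression screen in FUS-yeast. Cells induced with 2% galactose, starting OD 0.005, treated 24hr at 30C with compounds at multiple final concentrations; growth by OD600.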
TDP-43 yeast inh = TDP-43 toxicity inhibition in yeast | TDP-43 expressing yeast growth rescue, BacTiter-Glo, 24 h | Potency, µM (series often up to 46.1 µM), for the others: at the highest dose growth rescue (activation), usual class: activators | actives 1.8% (n = 410,000); note: % of control where 0% means no effect; nearly all actives have a fitted effect of over 50% in size
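Growth rescue of TDP-43-toxic yeast measured as ATP luminescence (BacTiter-Glo). Cells grown to mid-log in raffinose, induced in galactose at OD600=0.02, exposed to compound 24 hr at 30 deg C.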
Abeta yeast res = A-beta toxicity reversal in yeast; yeast expressing A-beta42, growth rescue, OD600, 48 h; response scale: 0% DMSO, 100% iron-clioquinol control; Potency, µM (doses to about 46.1 µM), usual class: activators; actives 0.063% (n = 410,000); AID 1347071; note: nearly all actives have a fitted effect of over 55% in size
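Growth rescue measured by 600 nm absorbance after 48 h yeast culture at 30 C with compound. Values normalized between DMSO and an equimolar ferric chloride plus clioquinol control.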
aSyn rescue = inhibitors of alpha-synuclein toxicity in yeast; Potency, µM (highest dose often 46.1 µM), inactives show at the top dose growth rescue (activation), hits mostly activators; actives 0.14% (n = 370,000); AID 652106; Yeast expressing alpha-synuclein, growth rescue, BacTiter-Glo, 24 h; note: % of control where 0% means no effect; nearly all actives have a fitted effect of over 65% in size
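Rescue of yeast growth: cells expressing toxic alpha-synuclein, induced in galactose at OD600 0.02, incubated with compound 24 h at 30 C. ATP luminescence quantified growth; inhibitors of toxicity appear as activators.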
An asterisk follows results filed as active. Hits are enriched below; roughly 2.1% of the tested compounds scored in any of these assays. Calls come from the whole dose curve; as a rule, active = well fitted curve in the direction sought with a large enough effect; inconclusive = small, poorly fitted or top-dose-only effect, or another doubt; inactive = no such curve, though single readings can be large; an effect the other way counts as inactive or inconclusive. Potency is the fitted concentration of half-maximal effect.

Screening CCN(CC)c1nc(N)c2c(N)n(-c3ccccc3C)c(=S)c(C#N)c2c1C#N returned FUS suppressor 28µM*, TDP-43 yeast inh 13%, Abeta yeast res inactive and aSyn rescue 0%.
`C#CCOCCOCCOCCNc1nc(N2CCN(C(=O)CCCCCCCCCCNC(=O)[C@H](CCCCN)n3cc(C)nn3)CC2)nc(N2CCN(C(=O)CCCCCCCCCCNC(=O)[C@@H]([C@H](C)O)n3cc(C)nn3)CC2)n1` gave FUS suppressor 11µM*, TDP-43 yeast inh 5%, Abeta yeast res inactive and aSyn rescue 0%.
Screening COC(=O)c1cc(Cl)cc2c(C)c(C3(O)CCCCC3)[nH]c12 returned FUS suppressor inactive, TDP-43 yeast inh 35µM*, Abeta yeast res inactive and aSyn rescue inconclusive.
O=C(O)CSc1cccc[n+]1[O-] was read as FUS suppressor inactive, TDP-43 yeast inh 12%, Abeta yeast res inactive and aSyn rescue 2%.
Screening Cc1scc(C(=O)N2CCN(c3ccc(Cl)cc3)CC2)c1C returned FUS suppressor inactive, TDP-43 yeast inh 14µM*, Abeta yeast res inactive and aSyn rescue 7%.
`CCc1ccc(NC(=O)Cc2c(C(=O)O)c(C)cn2C)cc1` gave FUS suppressor inactive, TDP-43 yeast inh 11% and Abeta yeast res inactive.
`CC1c2cc3c(cc2CCN1C(=O)c1cccc(Cl)c1)OCCCO3` (stereo unspecified) gave FUS suppressor inactive, TDP-43 yeast inh 13µM*, Abeta yeast res inactive and aSyn rescue 0%.
`COCCNC(=O)CCCn1c(=O)c2cc(OC)c(OC)cc2n(CC(=O)Nc2ccc(C)c(F)c2)c1=O` gave FUS suppressor inactive, TDP-43 yeast inh 13%, Abeta yeast res inactive and aSyn rescue -1%.
CC(=O)C(C(c1ccccc1)c1c[nH]c2ccccc12)[N+](=O)[O-] (stereo unspecified) was read as FUS suppressor inactive, TDP-43 yeast inh 13µM*, Abeta yeast res inconclusive and aSyn rescue inconclusive.
Screening O=C(O)c1ccccc1OC(C(=O)Nc1cc(Cl)cc(Cl)c1)c1ccccc1 (stereo unspecified) returned FUS suppressor inactive, TDP-43 yeast inh -7%, Abeta yeast res inactive and aSyn rescue -6%.
For CC(=O)c1ccc(NC(=S)N2c3ccccc3CC2C)cc1 (stereo unspecified) the results were FUS suppressor inactive, TDP-43 yeast inh 16µM*, Abeta yeast res inactive and aSyn rescue inconclusive.
For CC(C)(C)Cc1c(-c2ccc(Br)cc2)nc2ccc(Cl)cn12 the results were FUS suppressor inactive, TDP-43 yeast inh inconclusive, Abeta yeast res inactive and aSyn rescue -36%.
Screening CC(=O)N1CCc2cc(S(=O)(=O)NCC(=O)NCc3ccccc3Cl)ccc21 returned FUS suppressor inactive, TDP-43 yeast inh 2%, Abeta yeast res inactive and aSyn rescue 3%.
O=C(Cc1ccccc1)NNC(=O)C1CC=CCC1 (stereo unspecified) was read as FUS suppressor inactive, TDP-43 yeast inh -16%, Abeta yeast res inactive and aSyn rescue 5%.
Screening CCCC[C@@H]1Cc2[nH][nH]c(=O)c2[C@H](c2ccc(C(C)C)cc2)O1 returned FUS suppressor inconclusive, TDP-43 yeast inh 20µM*, Abeta yeast res inactive and aSyn rescue -20%.
C=CCn1c(C)cc(C(=O)COc2ncnc3sccc23)c1C was read as FUS suppressor inconclusive, TDP-43 yeast inh -37%, Abeta yeast res inactive and aSyn rescue 5%.
Cn1nc(C(=O)NCc2ccc(Cl)cc2)c2c1-c1ccccc1SC2 was read as FUS suppressor inactive, TDP-43 yeast inh 8% and Abeta yeast res inactive.
For CCOC(=O)c1c(C)[nH]c(C(=O)CN2CC(C)OC(C)C2)c1C (stereo unspecified) the results were FUS suppressor inactive, TDP-43 yeast inh 2%, Abeta yeast res inactive and aSyn rescue 0%.
For CCCn1nnc(NC(=O)c2ccc(-c3cccc(Cl)c3)o2)n1 the results were FUS suppressor inactive, TDP-43 yeast inh 13µM*, Abeta yeast res inactive and aSyn rescue 6%.
For CCOC(=O)/C(=C(/C)N)C1CC(=O)NC1=O (stereo unspecified) the results were FUS suppressor inactive, TDP-43 yeast inh 12%, Abeta yeast res inactive and aSyn rescue 2%.
`Cc1ccc(C=C2C(=O)c3ccccc3C2=O)s1` gave FUS suppressor inactive, TDP-43 yeast inh 22%, Abeta yeast res inactive and aSyn rescue -3%.
Screening Cn1ncc(Cl)c1C(=O)N1CCN(c2cccc(Cl)c2)CC1 returned FUS suppressor inactive, TDP-43 yeast inh 14µM*, Abeta yeast res inactive and aSyn rescue 18%.
